This is part of a sample that, as a whole, favours compounds with a hit. Of some 83,000 tested, about 20% had one in any assay.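 Each cell line was grown in a 96-well plate and treated with one concentration of compound for 48 hours. Values below 10 were considered active.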 Values without a mark were called inactive. Activity calls are given as the source filed them.

In PubChem BioAssay (NCI) one finds growth data, which are given here for eight molecules.

Test systems include SK-MEL-2 melanoma; EKVX NSCLC; SN12C renal; UO-31 renal; TK-10 renal; ACHN renal; CAKI-1 renal; A498 renal; CCRF-CEM leukemia; MOLT-4 leukemia; SR leukemia; RPMI-8226 leukemia; OVCAR-8 ovarian; OVCAR-5 ovarian; OVCAR-4 ovarian; SK-OV-3 ovarian; IGROV1 ovarian; OVCAR-3 ovarian; HS 578T breast; NCI/ADR-RES ovarian.
What all share (test): NCI-60 one-dose screen, 48 h (100 = growth as untreated, 0 = no growth, -100 = all killed)
Common to all, as to conditions: 10 µM unless noted

In the case of `O=C(O)[C@@H](Cc1ccc2ccccc2c1)NC(=O)n1c2ccccc2c2ccccc21`, the growth with SK-MEL-2 melanoma is 33.3%; in the experiment with EKVX NSCLC, 47.9%; in the experiment with SN12C renal, 34.1%; with UO-31 renal it was 38.9%; in the experiment with TK-10 renal, 58.1%; in the experiment with ACHN renal, 48.8%. In addition, the growth in the experiment with CAKI-1 renal was 30.5%; with A498 renal it was 9.24% (active); with CCRF-CEM leukemia, 13%; in the experiment with MOLT-4 leukemia, 24.5%; in the experiment on SR leukemia it was 25.7%; in the experiment on RPMI-8226 leukemia it was 9.9% (active). Moreover, the growth was 21.2% in the experiment with OVCAR-8 ovarian; 37.6% with OVCAR-5 ovarian; 43.9% in the experiment on OVCAR-4 ovarian; 39.7% in the experiment on SK-OV-3 ovarian; 29.6% in the experiment on IGROV1 ovarian; 6% (active) in the experiment on OVCAR-3 ovarian. Besides, the growth in the experiment with HS 578T breast was 17.4%; with NCI/ADR-RES ovarian it was 7.01% (active).
`COc1cc(-c2nc3cc(Cl)c(Cl)cc3[nH]2)ccc1OCC(=O)N=Nc1c(O)[nH]c2ccc(Cl)cc12`: the growth was -27.3% (active) in the experiment with SK-MEL-2 melanoma; 45.7% in the experiment with EKVX NSCLC; 0.477% (active) in the experiment with SN12C renal; 89% with UO-31 renal; 36.5% with TK-10 renal; 29.2% in the experiment on ACHN renal. Also, the growth in the experiment with CAKI-1 renal was 15.2%; in the experiment with A498 renal, 20.1%; with CCRF-CEM leukemia, -31.3% (active); in the experiment on MOLT-4 leukemia it was -27.8% (active); in the experiment with SR leukemia, -30.7% (active); with RPMI-8226 leukemia, 10.4%. Further, the growth is 2.5% (active) in the experiment on OVCAR-8 ovarian; 26.8% in the experiment with OVCAR-5 ovarian; 12.2% in the experiment on OVCAR-4 ovarian; -5.3% (active) in the experiment on SK-OV-3 ovarian; -0.308% (active) with IGROV1 ovarian; -94.3% (active) in the experiment on OVCAR-3 ovarian. Moreover, the growth is -14% (active) in the experiment on HS 578T breast and 88.2% in the experiment on NCI/ADR-RES ovarian.
As for `COc1cccc(-c2cc(-c3cccc(Cl)c3)c(C#N)c(=O)[nH]2)c1`, the growth in the experiment on SK-MEL-2 melanoma was 60.8%; in the experiment with EKVX NSCLC it was 90.4%; with SN12C renal it was 85.2%; in the experiment with UO-31 renal, 71.5%; in the experiment on TK-10 renal, 95.9%; with ACHN renal, 94.2%. Also, the growth in the experiment on CAKI-1 renal was 64.9%; with A498 renal, 45.8%; with CCRF-CEM leukemia, 28.2%; in the experiment with MOLT-4 leukemia it was 64.8%; with SR leukemia, 45.5%; with RPMI-8226 leukemia, 64.3%. The growth with OVCAR-8 ovarian was 89.6%; in the experiment on OVCAR-5 ovarian, 96.7%; in the experiment with OVCAR-4 ovarian, 73%; in the experiment on SK-OV-3 ovarian it was 81%; with IGROV1 ovarian, 71.8%; in the experiment on OVCAR-3 ovarian, 51%. In addition, the growth in the experiment with HS 578T breast is 49.3%; in the experiment with NCI/ADR-RES ovarian it was 69.2%.
Regarding `Cc1nnc(-c2ccc3c(c2)nc(/C=C/c2ccccc2)n3C2CCCCC2)o1`, the growth in the experiment with SK-MEL-2 melanoma is 82%; with EKVX NSCLC, 86.8%; in the experiment on SN12C renal, 90.1%; with UO-31 renal it was 58.2%; in the experiment with TK-10 renal, 104%; in the experiment with ACHN renal, 54.7%. The growth with CAKI-1 renal is 112%; in the experiment on A498 renal, 97.8%; in the experiment with CCRF-CEM leukemia, 53.8%; in the experiment with MOLT-4 leukemia it was 43.4%; in the experiment with SR leukemia, 46%; in the experiment with RPMI-8226 leukemia, 44.3%. The growth with OVCAR-8 ovarian is 80.2%; in the experiment with OVCAR-5 ovarian, 125%; in the experiment with OVCAR-4 ovarian it was 82.3%; with SK-OV-3 ovarian, 64.8%; with IGROV1 ovarian, 77.1%; with OVCAR-3 ovarian, 75.4%. For the same molecule, the figures for the growth in the experiment with HS 578T breast and with NCI/ADR-RES ovarian were 90.3% and 85.2%, respectively.
Consider `O=C(O)c1ccc(-c2ccc(/C=N/Nc3nc(Nc4ccccc4)nc(N4CCCCC4)n3)o2)cc1`, for which the growth in the experiment on SK-MEL-2 melanoma is 68.5%; in the experiment on EKVX NSCLC, 78.8%; with SN12C renal it was 66.8%; with UO-31 renal it was 44.4%; with TK-10 renal, 41.8%; in the experiment with ACHN renal, 73.3%. Also, the growth in the experiment on CAKI-1 renal is -5.95% (active); with A498 renal, 72.8%; with CCRF-CEM leukemia it was 62.8%; in the experiment on MOLT-4 leukemia it was 79.9%; with SR leukemia, 65.5%; in the experiment with RPMI-8226 leukemia it was 43.7%. For the same molecule, the growth with OVCAR-8 ovarian was 48.7%; in the experiment with OVCAR-5 ovarian, 94.9%; with OVCAR-4 ovarian it was 77.1%; in the experiment on SK-OV-3 ovarian it was 92%; in the experiment on IGROV1 ovarian, 45.2%; in the experiment on OVCAR-3 ovarian it was 64.8%. In addition, the results for the growth with HS 578T breast and with NCI/ADR-RES ovarian were 40.7% and 57.7%, respectively.
Turning to `COc1ccc2nc(Cl)c(/C=C3\CC(c4ccccc4)=NN(c4ccccc4)C3=O)cc2c1`, the growth was 63.4% in the experiment on SK-MEL-2 melanoma; 67.7% in the experiment with EKVX NSCLC; 72.3% in the experiment on SN12C renal; 61.7% in the experiment with UO-31 renal; 78.6% in the experiment with TK-10 renal; 18.4% in the experiment with ACHN renal. For the same molecule, the growth is 14.5% with CAKI-1 renal; 46.9% in the experiment on A498 renal; 96.9% with CCRF-CEM leukemia; 79.8% with MOLT-4 leukemia; 76.6% with SR leukemia; 97.3% with RPMI-8226 leukemia. The growth with OVCAR-8 ovarian was 41.8%; in the experiment with OVCAR-5 ovarian, 93.5%; in the experiment on OVCAR-4 ovarian it was 37.4%; in the experiment on SK-OV-3 ovarian it was 46.5%; in the experiment on IGROV1 ovarian it was 50.7%; in the experiment on OVCAR-3 ovarian it was 74.4%. Besides, the growth is 32.9% in the experiment on HS 578T breast and 60.2% in the experiment with NCI/ADR-RES ovarian.
For the molecule `O=C(Nc1cnc(Nc2ccc(N3CCOCC3)nc2)nc1Oc1ccc(C(F)(F)F)cc1)c1ccncc1`, the growth was 94.8% in the experiment with SK-MEL-2 melanoma; 100% in the experiment with EKVX NSCLC; 85% in the experiment on SN12C renal; 98.4% with UO-31 renal; 107% in the experiment on TK-10 renal; 98.9% with ACHN renal. For the same molecule, the growth in the experiment with CAKI-1 renal was 90.4%; in the experiment with A498 renal, 95.8%; in the experiment with CCRF-CEM leukemia, 90.8%; with MOLT-4 leukemia, 101%; in the experiment on SR leukemia, 19.3%; with RPMI-8226 leukemia, 100%. Moreover, the growth with OVCAR-8 ovarian is 86.6%; with OVCAR-5 ovarian it was 92.9%; with OVCAR-4 ovarian, 80.3%; in the experiment with SK-OV-3 ovarian, 101%; in the experiment with IGROV1 ovarian it was 94%; in the experiment with OVCAR-3 ovarian it was 85%. Further, the figures for the growth with HS 578T breast and in the experiment on NCI/ADR-RES ovarian were 81.6% and 86%, respectively.
As for `CN(C)c1ccc(/C=C(\C#N)c2cc3ccccc3[nH]2)cc1`, the growth in the experiment with SK-MEL-2 melanoma was 27.3%; in the experiment on EKVX NSCLC, 42.2%; in the experiment with SN12C renal it was 29%; with UO-31 renal, 37.8%; in the experiment on TK-10 renal, 49.2%; with ACHN renal, 46.2%. The growth was 31.5% in the experiment with CAKI-1 renal; 14.4% in the experiment with A498 renal; 9.57% (active) in the experiment on CCRF-CEM leukemia; 38.4% with MOLT-4 leukemia; 20% in the experiment on SR leukemia; 6.48% (active) in the experiment on RPMI-8226 leukemia. Further, the growth was 26% in the experiment on OVCAR-8 ovarian; 44.9% in the experiment with OVCAR-5 ovarian; 55.7% with OVCAR-4 ovarian; 26.5% in the experiment on SK-OV-3 ovarian; 50% in the experiment with IGROV1 ovarian; 8.37% (active) with OVCAR-3 ovarian. The values for the growth in the experiment with HS 578T breast and in the experiment on NCI/ADR-RES ovarian were 1.2% (active) and 10.8%, respectively.
